High-throughput results (PubChem BioAssay)
Compounds with a hit are over-represented: about 11% of the library has one in this group of screens.
Pf growth 48h = Primary qHTS for delayed death inhibitors of the malarial parasite plastid, 48 hour incubation. P. falciparum luciferase growth in erythrocytes, 48 h. Potency, µM (titrated, usually from 28.7 µM), inactives show top-dose activity change, negative = inhibition, actives largely listed as inhibitors. 310,000 tested, 5.9% active; note: % is set by controls: 0 for no effect and ±100 for the full control effect
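Luciferase-expressing parasites in RBCs, 2% Hct / 0.1% parasitemia final; RPMI 1640 + 0.5% Albumax; 37 C, 5% CO2, one generation; luminescence read-out, lower signal = inhibition.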
Pf growth 96h = Primary qHTS for delayed death inhibitors of the malarial parasite plastid, 96 hour incubation; 320,000 tested, 6.9% active; P. falciparum luciferase reporter growth, 96 h; Potency, µM (top dose mostly 28.7 µM), without a hit: at the top dose activity change, negative = inhibition, hits mostly inhibitors; AID 504834, 2011; note: % is set by controls: 0 for no effect and ±100 for the full control effect
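Delayed-death screen, second-generation endpoint: infected erythrocytes, 2% hematocrit, 0.05% parasitemia final; 96 hours at 37 C, 5% CO2; luciferase detection reagent; luminescence decrease equals reduced growth.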
NS1 inh = qHTS Assay for Inhibitors of Influenza NS1 Protein Function. Potency, µM (titrated, usually from 46.1 µM), for inactives: top-dose activity, positive = more growth. 270,000 tested, 0.4% active. AID 2326, 2010; calls by dose curve; note: actives are rising curves; nearly all actives have a fitted effect of over 50% in size
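In this qHTS, NS1 from influenza A is expressed in budding yeast, where it slows growth. Cells are switched from glucose to 2% galactose medium (pH 6.0, -URA), treated with compound, and growth recovery is read at OD600.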
Sm TGR inh = qHTS Assay for the Inhibitors of Schistosoma Mansoni Peroxiredoxins. Schistosoma mansoni thioredoxin glutathione reductase (TGR), Q962Y6. purified TGR, DTNB reduction, TNB absorbance 405 nm. Potency, µM (series often up to 114 µM), without a hit: at the highest dose activity change, negative = inhibition, actives largely listed as inhibitors. 360,000 tested, 3% active; note: % is set by controls: 0 for no effect and ±100 for the full control effect; nearly all actives have a fitted effect of over 60% in size
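TGR 20 nM + NADPH 100 uM (dispensed conc.), cpd preinc 15 min RT; start with NADPH (500 uM addition) then DTNB (15 mM addition). Kinetic TNB absorbance, 405 nm filter. Four-parameter Hill fit across titration.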
AMA1 RON2 block = qHTS for Inhibitors of AMA1-RON; Towards Development of Antimalarial Drug Lead: Primary Screen | Plasmodium falciparum AMA1 (3D7) - RON2 peptide interaction | AlphaScreen AMA1-biotinylated RON2 peptide binding | Potency, µM (titrated, usually from 58.2 µM), for inactives: at the highest dose activity change, negative = inhibition, usual class: inhibitors | 360,000 tested, 0.2% active;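 note: 0% = vehicle wells and -100% = peptide control; nearly all actives have a fitted effect of over 45% in size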
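AMA1 (3D7) with his tag at 25 nM final met compounds first, then biotinylated RON2 peptide at 25 nM; detection used donor plus acceptor beads, 10 µg/mL apiece, read by AlphaScreen after 30 min at room temperature.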
* = called active by the depositor; i = inactive; ? = inconclusive; . = no result given. Unless noted, calls come from the whole dose curve; as a rule, active = well fitted curve in the direction sought with a large enough effect; inconclusive = small, poorly fitted or top-dose-only effect, or another doubt; inactive = no such curve, though single readings can be large; an effect the other way counts as inactive or inconclusive. Potency is the fitted concentration of half-maximal effect.

SMILES	Pf growth 48h	Pf growth 96h	NS1 inh	Sm TGR inh	AMA1 RON2 block
COc1ccc(C(=O)Nc2ccc(S(=O)(=O)Nc3nccc(C)n3)cc2)cc1[N+](=O)[O-]	0.1%	-81.3%	14.2%	2.0%	-2.3%
Cc1nc(-c2ccc(Cl)cc2)sc1CCNC(=O)C(=O)Nc1ccc(F)cc1F	.	.	.	16.9%	.
CC(=O)c1ccc(OCC(=O)N2CCN(S(=O)(=O)c3ccc(C)cc3C)CC2)cc1	?	9.28µM*	-2.8%	13.9%	-1.9%
O=C(O)C1Oc2cc3ccccc3cc2O1	40.7%	28.1%	0.8%	-35.3%	-14.5%
Cc1ccc(S(=O)(=O)NN=C2CCCc3ccccc32)cc1	.	.	.	.	-15.6%
Cc1cc(F)ccc1NC(=O)c1cc(S(=O)(=O)N2CCOCC2)cn1C	?	?	8.6%	-2.7%	-0.4%
Cc1cc(NC(=O)N2CCC(CN3CCOCC3)CC2)ccc1Br	.	.	.	2.7%	.
O=C(Nc1ccc2oc(=O)ccc2c1)c1ccc(-c2cccc([N+](=O)[O-])c2)o1	4.15µM*	?	4.3%	50.1µM*	7.2%
COc1cc(Br)c(CCNC(=O)c2ccco2)cc1OC	5.22µM*	?	-0.1%	-26.7%	3.7%
CCOC(=O)c1ccc(NC(=O)CSc2cn(CC(=O)N3CCCC3)c3ccccc23)cc1	.	.	.	-0.2%	.
CN(CC(=O)Nc1cccc(S(=O)(=O)N2CCCC2)c1)CC(=O)Nc1ccc(Cl)c(C(F)(F)F)c1	14.7µM*	?	.	3.6%	39.0%
CCOC(=O)c1cc(S(=O)(=O)N2CCN(c3ccc(OC)cc3)CC2)[nH]n1	.	.	.	3.0%	.
CN(Cc1ccccc1)C(=O)Cn1ncc2c3ccccc3n(Cc3cccc(Cl)c3)c2c1=O	.	.	.	2.5%	.
CCn1c(SCc2ccc(C)cc2)nnc1C1CCN(S(=O)(=O)c2ccc(OC)cc2)CC1	11.7µM*	4.15µM*	10.1%	0.2%	-1.1%
CC(C)(O)[C@@H]1CC(=O)[C@]2(C)[C@H](CC[C@@]3(C)[C@H](c4ccoc4)OC(=O)[C@H]4O[C@]432)[C@@]1(C)/C=C\C(=O)O	45.7%	39.9%	.	-15.0%	-1.0%
COc1ccc(NC(=O)C2CCCN(S(=O)(=O)c3c(C)[nH]c(=O)[nH]c3=O)C2)cc1Cl (stereo unspecified)	272.4%	378.7%	.	?	-4.0%
CCCNC(=O)C1CCN(c2cc(C)nc3c(-c4ccc(OC)c(OC)c4)c(C)nn23)CC1	.	.	.	42.6%	.
Cc1ccc(SCC(=O)OC(C)C(=O)Nc2ccc(S(N)(=O)=O)cc2)cc1C (stereo unspecified)	?	12.3%	.	2.2%	12.7%
CCOC(=O)c1cc2nc(OCC)nc(OCC)c2[nH]1	.	.	.	.	-0.6%
O=C(NC1CC2CCC(C1)N2Cc1nnnn1Cc1ccco1)NC12CC3CC(CC(C3)C1)C2 (stereo unspecified)	11.7µM*	.	-13.0%	?	13.3%
C=CCc1cccc(CNc2nc3ccccc3n2C(C)C)c1O	4.65µM*	?	1.5%	-21.6%	-12.9%
O=c1c2c(nc3c(-c4ccccc4)c[nH]n13)CCC2	51.4%	87.8%	13.0%	-20.2%	43.0%
Cc1cccc(N2CCN(C(=O)CS(=O)(=O)Cc3nc(-c4ccccc4C)oc3C)CC2C)c1 (stereo unspecified)	.	.	.	5.7%	.
Cc1ccc(CN2CCNC(=O)C2CC(=O)O)cc1 (stereo unspecified)	7.4%	33.9%	-0.8%	35.5µM*	0.5%
Cc1ccc(C2CC(c3cccs3)=NN2C(=O)CSc2nc(=O)n3cc(C)ccc3n2)cc1 (stereo unspecified)	?	5.22µM*	.	3.9%	-7.1%
SMILES	Pf growth 48h	Pf growth 96h	NS1 inh	Sm TGR inh	AMA1 RON2 block
CCN(CC)c1ccc(NC(=O)CSc2nc3ccccc3c(=O)n2-c2cc(S(=O)(=O)N(C)C)ccc2C)cc1	8.28µM*	?	?	-7.1%	?
CCc1ccc(-c2n[nH]nc2C2=CC(=O)C[C@H](c3ccc(F)cc3)C2)cc1	.	.	.	.	78.1%
COCCn1c(C)cc(C(=O)CN2CCCCC2)c1C	-6.6%	14.0%	.	-23.0%	12.9%
O=C(NCC1(N2CCOCC2)CCCCC1)c1cccc(S(=O)(=O)N2CCc3ccccc3C2)c1	8.28µM*	?	-3.0%	-1.4%	-11.0%
O=C(COc1ccc2c(c1)C(=O)CC1(CCCCC1)O2)NCc1ccccc1	8.28µM*	3.7µM*	-51.8%	9.6%	-13.9%
FC(F)(F)C1=CC(c2ccc(Cl)cc2)=NCCN1	?	2.62µM*	-7.9%	-1.1%	3.8%
CC1(C)N=C(N)N=C(N)N1c1ccccc1	.	0.738µM*	1.9%	0.1%	0.0%
Cc1ccc(-c2nn3c(C)nnc3c3ccccc23)cc1S(=O)(=O)N1CCN(CCO)CC1	?	?	-7.7%	0.6%	2.1%
N#Cc1ccc(OCC(=O)N2CCN(S(=O)(=O)c3cccc(Cl)c3)CC2)cc1	?	9.28µM*	.	-11.4%	20.5%
CC(CN1CCN(C/C=C/c2ccccc2)CC1)c1ccccc1 (stereo unspecified)	11.6%	-15.3%	-8.1%	5.1%	-20.3%
O=C(O)c1cccc(N2C(=O)/C(=C/c3ccc([N+](=O)[O-])cc3)C=C2c2ccccc2)c1	-66.2%	?	.	25.1µM*	?
O=C(Nc1ccc(Oc2cccnc2)cc1)C1CCN(Cc2cc(Cl)ccc2O)CC1	1.31µM*	?	-8.7%	-13.8%	3.0%
c1ccc(C2C3=C(Nc4ncnn42)c2ccccc2CCC3)cc1 (stereo unspecified)	-6.7%	5.22µM*	-16.8%	-1.7%	42.1%
CC1(C)CC(NC(=S)NC2CC2)CC(C)(C)N1	0.6%	?	-0.7%	24.8%	-1.2%
C=CCN1[C@@H](Cc2ccccc2)COc2cc(N3CCSCC3)ccc2S1(=O)=O	.	.	.	.	-16.2%
CC(=O)CCc1oc2ccc([N+](=O)[O-])cc2c1-c1ccc(C)o1	23.3%	-25.4%	-2.7%	20µM*	0.2%
CCn1c(N)c(C(=O)Nc2ccccc2C(=O)OC)sc1=S	61.4%	13.1µM*	-124.1%	6.4%	1.1%
COc1cc2c(C#CCCCO)c(-c3ccc(C#N)cc3)oc(=O)c2cc1OC	7.3%	19.3%	.	31.6µM*	-2.7%
